This note sets out measurements from PubChem BioAssay (Tox21).

Records with an inconclusive call do not appear. Activity calls are given as the source filed them. Unless noted, calls follow the shape of the dose curve; as a rule, active = well fitted curve in the direction sought with a large enough effect in the repeat runs; inconclusive = weak or mixed curves; inactive = no such curve, though single readings can be large; an effect the other way counts as inactive or inconclusive.

Assay [1] can be described thus: qHTS assay to identify small molecule antagonists of the peroxisome proliferator-activated receptor delta (PPARd) signaling pathway - cell viability counter screen (AID 743213). Also: % is scaled to controls: 0 for no effect and ±100 for the full control effect; nearly all actives have a fitted effect of over 50% in size. Put shortly: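 CellTiter-Glo was added to PPARd-bla HEK293H wells following 17 h compound treatment in the presence of 300 nM L165041. Luminescence was recorded after 30 min at room temperature.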
Background: Quantitative high-throughput screening tests each substance at several concentrations.

Assay [2] in a line: qHTS assay to identify small molecule agonists of the farnesoid-X-receptor (FXR) signaling pathway - cell viability counter screen (AID 743218). Also: % is scaled to controls: 0 for no effect and ±100 for the full control effect; nearly all actives have a fitted effect of over 45% in size. In short, it runs like this: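 Parallel cytotoxicity test: compound-treated (16 h, 37 C) HEK 293T FXR-bla reporter cells were lysed with CellTiter-Glo and luminescence recorded.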
Assay [3] deals with Vitamin D3 receptor (Homo sapiens) (UniProt P11473). The experiment in a line: qHTS assay to identify small molecule agonists of the vitamin D receptor (VDR) signaling pathway (AID 743222; calls by dose curve; also: % is scaled to controls: 0 for no effect and ±100 for the full control effect). In short, it runs like this: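 In VDR-bla cells, compound-induced beta-lactamase expression is quantified by FRET substrate fluorescence. Treatment lasts 16 h at 37C; substrate develops 2 h at room temperature.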

The target is the same in assay [4]. As to the kind of experiment: qHTS assay to identify small molecule antagonists of the vitamin D receptor (VDR) signaling pathway (AID 743223; active = well fitted inhibition curve with a large enough effect in the signal ratio in the repeat runs, not every such curve was filed as active; the % refers to the signal ratio; also: % is scaled to controls: 0 for no effect and ±100 for the full control effect). Put shortly:
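Reporter line VDR-bla; stimulus 1alpha,25-(OH)2 vitamin D3, 3 nM final; compound co-addition, 16 h 37C/5% CO2; LiveBLAzer B/G substrate 2 h RT; fluorescence intensity.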

A short description of assay [5]: qHTS assay to identify small molecule agonists of the vitamin D receptor (VDR) signaling pathway - cell viability counter screen (AID 743224). Also: series mostly up to about 63 µM; % is scaled to controls: 0 for no effect and ±100 for the full control effect; nearly all actives have a fitted effect of over 50% in size. Put shortly:
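Plated VDR-bla cells (4 h, 37C) received compound, incubated 16 h, then LiveBLAzer substrate 2 h RT; CellTiter-Glo added afterwards, luminescence read at 30 min.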

The nature of assay [6]: qHTS assay to identify small molecule agonists of the endoplasmic reticulum stress response signaling pathway (AID 1159516; active = well fitted activation curve with a large enough effect in the signal ratio in the repeat runs, not every such curve was filed as active; the % refers to the signal ratio; also: % is scaled to controls: 0 for no effect and ±100 for the full control effect). In short, it runs like this: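 An ESRE-bla HeLa cell assay: compounds were pin-transferred from DMSO onto overnight-plated cells and left 5 hr at 37 C. Substrate was then loaded for 2 hr at room temperature before reading fluorescence at 460 nm and 530 nm.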

Assay [7] can be described thus: qHTS assay to identify small molecule agonists of the endoplasmic reticulum stress response signaling pathway - cell viability counter screen (AID 1159517; calls by dose curve;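 also: HeLa cells carrying an ER stress response element beta-lactamase reporter; series mostly up to about 61 µM; % is scaled to controls: 0 for no effect and ±100 for the full control effect; nearly all actives have a fitted effect of over 50% in size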). Put shortly:
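ESRE-bla HeLa cells, 1,500 per well, seeded overnight then treated with compounds for 5 hr at 37 C. After the beta-lactamase read, viability in the same wells is measured by CellTiter-Glo luminescence after 30 min at room temperature.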

Assay [8] in a line: qHTS assay to identify small molecule antagonists of the retinoid-related orphan receptor gamma (ROR-gamma) signaling pathway - cell viability counter screen (AID 1159520). Also: % is scaled to controls: 0 for no effect and ±100 for the full control effect; nearly all actives have a fitted effect of over 50% in size. Put shortly:
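Tet-on ROR gamma CHO cells were given compounds for 2 hr, then doxycycline hyclate at 1 uM final, and incubated 16 hr at 37 C. Viability was measured as ATP content by CellTiter-Glo luminescence.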

Assay [9] addresses Nuclear receptor ROR-gamma (Homo sapiens) (UniProt P51449). As to the kind of experiment: qHTS assay to identify small molecule antagonists of the retinoid-related orphan receptor gamma (ROR-gamma) signaling pathway (AID 1159521). Put shortly: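 Decreased RORE-driven luciferase luminescence indicates antagonism. Tet-on RORγ CHO cells received compound, then 1 uM final doxycycline 2 h later; signal read after 16 h incubation.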

The nature of assay [10]: qHTS assay to identify small molecule agonists of the AP-1 signaling pathway - cell viability counter screen (AID 1159525; calls by dose curve; also: nearly all actives have a fitted effect of over 55% in size). Put shortly: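 AP-1-bla ME-180 cells in Opti-MEM with 0.5% dialyzed FBS, compound exposure 5 h at 37 C in 15-point titration. Viability read in the same wells as ATP content by CellTiter-Glo luminescence, normalised to tetra-n-octylammonium bromide and DMSO controls.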

Assay [11] is described as follows: qHTS assay to identify small molecule agonists of the AP-1 signaling pathway (AID 1159526; calls by dose curve; also: % is scaled to controls: 0 for no effect and ±100 for the full control effect).
Assay [12] has as its target Retinoic acid receptor RXR-alpha (Homo sapiens) (UniProt P19793). The experiment in a line: qHTS assay to identify small molecule agonists of the RXR signaling pathway (AID 1159527; calls by dose curve; also: nearly all actives have a fitted effect of over 35% in size; also: potency is read from the fitted curve at half-maximal effect). In short, it runs like this: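 16 hr incubation of compound-treated RXR-alpha-UAS-bla HEK 293T cells (2% charcoal-stripped FBS, 37 C) preceded a 2 hr room-temperature LiveBLAzer FRET substrate step and blue/green fluorescence measurement.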

Assay [13] is described as follows: qHTS assay to identify small molecule agonists of the peroxisome proliferator-activated receptor delta (PPARd) signaling pathway - cell viability counter screen (AID 743211). Also: % is scaled to controls: 0 for no effect and ±100 for the full control effect; nearly all actives have a fitted effect of over 55% in size. Put shortly: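 qHTS cell viability: PPARd-bla HEK293H; 17 h cpd, 37C; CellTiter-Glo, luminescence at 30 min RT.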
Assay [14] deals with Bile acid receptor (Homo sapiens) (UniProt Q96RI1). The experiment in a line: qHTS assay to identify small molecule antagonists of the farnesoid-X-receptor (FXR) signaling pathway (AID 743217; active = well fitted inhibition curve with a large enough effect in the signal ratio in the repeat runs, not every such curve was filed as active; the % refers to the signal ratio; also: % is scaled to controls: 0 for no effect and ±100 for the full control effect). Put shortly:
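GeneBLAzer FXR-UAS-bla HEK 293T, CDCA-stimulated (50 uM final). Compound treatment 16 h, 37 °C. Detection: beta-lactamase cleavage of B/G FRET substrate, fluorescence.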

Assay [15] shares this target. As to the kind of experiment: qHTS assay to identify small molecule agonists of the farnesoid-X-receptor (FXR) signaling pathway (AID 743220; active = well fitted activation curve with a large enough effect in the signal ratio in the repeat runs, not every such curve was filed as active; the % refers to the signal ratio; also: % is scaled to controls: 0 for no effect and ±100 for the full control effect). In short, it runs like this: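 Beta-lactamase reporter under UAS control in GeneBLAzer FXR HEK 293T cells (5000/well) measured with LiveBLAzer FRET substrate after 2 h at room temperature. Compound exposure lasted 16 h at 37C.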

The target of assay [16] is Peroxisome proliferator-activated receptor delta (Homo sapiens) (UniProt Q03181). The experiment in a line: qHTS assay to identify small molecule agonists of the peroxisome proliferator-activated receptor delta (PPARd) signaling pathway (AID 743212; calls by dose curve; also: % is scaled to controls: 0 for no effect and ±100 for the full control effect). In short, it runs like this: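 GeneBLAzer UAS-bla HEK293H cells carrying a PPARδ construct were exposed to compounds at 37 °C. Beta-lactamase activity was read by FRET fluorescence after 2 h at room temperature with LiveBLAzer B/G substrate.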

The target is the same in assay [17]. As to the kind of experiment: qHTS assay to identify small molecule antagonists of the peroxisome proliferator-activated receptor delta (PPARd) signaling pathway (AID 743215; active = well fitted inhibition curve with a large enough effect in the signal ratio in the repeat runs, not every such curve was filed as active; the % refers to the signal ratio). In short, it runs like this:
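HEK293H UAS-bla, PPARd; agonist L165041 300 nM final with cpd in DMSO; 37 C 17 h; FRET substrate, RT 2 h; fluorescence intensity.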

The nature of assay [18]: qHTS assay to identify small molecule antagonists of the vitamin D receptor (VDR) signaling pathway - cell viability counter screen (AID 743225). In short, it runs like this:
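Parallel cytotoxicity test: VDR-UAS-bla HEK 293T, 3 nM (final) 1-alpha,25-dihydroxyvitamin D3 with test compound, 16 h, 37C. Endpoint is CellTiter-Glo luminescence in the same wells.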

Assay [19] is described as follows: qHTS assay to identify small molecule antagonists of the farnesoid-X-receptor (FXR) signaling pathway - cell viability counter screen (AID 743221; active = well fitted cell-killing curve with a large enough effect in the repeat runs, not every such curve was filed as active). Put shortly:
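After a 5 h settling period, FXR-bla HEK 293T cells receive compound and chenodeoxycholic acid (50 uM final) and incubate 16 h at 37 C; CellTiter-Glo luminescence, read after 30 min at room temperature, reports cell viability.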

Chain of Peroxisome proliferator-activated receptor delta (Homo sapiens) (Q03181 whole entry, looked up): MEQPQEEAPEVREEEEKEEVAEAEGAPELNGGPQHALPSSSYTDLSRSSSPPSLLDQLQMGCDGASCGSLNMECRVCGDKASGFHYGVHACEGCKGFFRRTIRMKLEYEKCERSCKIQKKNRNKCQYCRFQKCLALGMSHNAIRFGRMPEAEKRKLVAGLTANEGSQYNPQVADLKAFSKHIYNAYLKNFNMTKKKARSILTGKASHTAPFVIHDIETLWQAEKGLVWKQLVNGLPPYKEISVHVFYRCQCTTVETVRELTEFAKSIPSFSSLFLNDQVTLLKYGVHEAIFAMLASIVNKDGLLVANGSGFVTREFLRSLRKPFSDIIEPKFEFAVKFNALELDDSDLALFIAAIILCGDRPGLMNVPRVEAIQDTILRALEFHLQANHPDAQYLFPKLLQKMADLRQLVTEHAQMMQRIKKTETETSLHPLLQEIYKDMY
Chain of Bile acid receptor (Homo sapiens) (Q96RI1 whole entry, looked up): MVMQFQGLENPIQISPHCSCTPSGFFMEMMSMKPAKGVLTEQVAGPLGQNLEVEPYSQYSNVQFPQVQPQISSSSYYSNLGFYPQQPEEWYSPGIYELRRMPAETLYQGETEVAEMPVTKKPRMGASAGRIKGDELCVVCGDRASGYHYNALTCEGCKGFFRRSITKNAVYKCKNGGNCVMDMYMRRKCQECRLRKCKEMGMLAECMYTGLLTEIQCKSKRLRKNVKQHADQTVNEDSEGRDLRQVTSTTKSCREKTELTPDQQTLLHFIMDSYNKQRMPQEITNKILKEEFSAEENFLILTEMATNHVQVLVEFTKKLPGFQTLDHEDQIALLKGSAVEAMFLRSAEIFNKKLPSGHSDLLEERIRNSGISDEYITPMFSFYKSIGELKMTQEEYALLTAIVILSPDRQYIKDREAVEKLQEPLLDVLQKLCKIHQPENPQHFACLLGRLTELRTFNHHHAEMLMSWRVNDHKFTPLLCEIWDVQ
Chain of Vitamin D3 receptor (Homo sapiens) (P11473 whole entry, looked up): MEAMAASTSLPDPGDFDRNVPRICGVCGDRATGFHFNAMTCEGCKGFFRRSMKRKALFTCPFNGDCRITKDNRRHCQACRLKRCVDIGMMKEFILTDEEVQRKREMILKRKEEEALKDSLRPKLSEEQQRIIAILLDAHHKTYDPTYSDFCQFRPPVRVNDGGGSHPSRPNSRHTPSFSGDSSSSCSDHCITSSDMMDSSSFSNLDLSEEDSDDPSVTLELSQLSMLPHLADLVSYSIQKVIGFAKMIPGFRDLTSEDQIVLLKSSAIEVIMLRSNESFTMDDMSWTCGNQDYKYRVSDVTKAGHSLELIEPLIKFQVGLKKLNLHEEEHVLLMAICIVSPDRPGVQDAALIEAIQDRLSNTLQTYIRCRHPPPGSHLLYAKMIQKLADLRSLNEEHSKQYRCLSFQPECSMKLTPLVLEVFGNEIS
Chain of Retinoic acid receptor RXR-alpha (Homo sapiens) (P19793 whole entry, looked up): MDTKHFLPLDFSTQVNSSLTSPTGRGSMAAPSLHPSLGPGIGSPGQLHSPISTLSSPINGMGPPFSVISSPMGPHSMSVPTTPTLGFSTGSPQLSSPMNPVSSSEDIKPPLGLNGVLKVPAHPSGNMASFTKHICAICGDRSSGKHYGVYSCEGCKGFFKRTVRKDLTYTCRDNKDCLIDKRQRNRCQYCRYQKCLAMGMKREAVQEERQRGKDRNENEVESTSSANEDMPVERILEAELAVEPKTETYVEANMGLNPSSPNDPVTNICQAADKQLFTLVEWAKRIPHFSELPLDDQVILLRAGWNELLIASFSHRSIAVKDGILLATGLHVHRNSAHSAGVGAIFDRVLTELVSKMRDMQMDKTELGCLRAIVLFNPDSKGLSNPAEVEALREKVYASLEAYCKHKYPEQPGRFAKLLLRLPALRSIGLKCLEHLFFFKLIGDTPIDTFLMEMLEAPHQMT

Take `CCCC(C)(COC(N)=O)COC(=O)NC(C)C` (centres undefined): the Potency result in assay [1], in assay [2], in assay [4], in assay [5], in assay [6] and in assay [7] was “inactive” throughout. Besides, the Potency result in [8], in [9], in assay [10], in assay [11] and in assay [12] was “inactive” each time. For the same molecule, the outcome in [3] was inactive.
With `CC(C)CCCCCCCOC(=O)c1ccccc1C(=O)OCCCCCCCC(C)C`, the Potency result in [13], in assay [1], in assay [14], in assay [2], in assay [4] and in assay [5] was “inactive” in each case. The Potency entry in assay [6], in [7], in assay [8], in assay [9] and in assay [11] was “inactive” in each case. The molecule was called inactive in assay [15] and in assay [3].
In the case of `C=CCN1C[C@H](C)N([C@H](c2ccc(C(=O)N(CC)CC)cc2)c2cccc(OC)c2)C[C@H]1C`, the Potency result in assay [13], in [1], in assay [17], in [2], in [4] and in assay [5] was “inactive” each time. The Potency entry in assay [18], in assay [6], in assay [7], in assay [8], in assay [9] and in assay [10] was “inactive” each time. Further, the Potency entry in assay [11] and in assay [12] was “inactive” in each case. Also, the molecule was classed as inactive in assay [16] and in assay [3].
Consider `Nc1c(Br)cc(Br)c2c1C(=O)c1ccccc1C2=O`, for which the molecule was classed as inactive in assay [16] and in [3]. Also, the Potency result in [1], in assay [19], in assay [4], in assay [5], in [18] and in [6] was “inactive” each time. Further, the Potency entry in [7] was “inactive”. Also, in assay [8], the activity, negative = cytotoxicity was -2.6% [at 19 µM] (inactive). In assay [10], the viability change, negative = cytotoxic was 1.64% [at 15.8 µM] (inactive). For the same molecule, the figures for the activation in [11] and in assay [12] were 0.821% [at 15.8 µM] (inactive) and 1.05% [at 15.8 µM] (inactive), respectively.
`NC(=O)CF`: the Potency entry in assay [13], in [1], in assay [2], in assay [19], in assay [5] and in assay [6] was “inactive” each time. For the same molecule, the Potency entry in [7], in [8], in assay [9], in assay [10], in [11] and in assay [12] was “inactive” throughout. The molecule was called inactive in assay [3].
Regarding `CC(C)C1(C)N=C(c2ncccc2C(=O)O)NC1=O` (centres undefined), the Potency result in [13], in assay [1], in assay [17], in assay [14], in [2] and in [4] was “inactive” throughout. Moreover, the Potency entry in assay [5], in assay [18], in assay [6], in [7], in assay [8] and in assay [10] was “inactive” in each case. For the same molecule, the Potency result in assay [11] was “inactive”. The molecule was classed as inactive in assay [16], in [15] and in assay [3]. The Potency in [12] was 43.5 µM (active).
In the case of `O=C(O)c1cc(Cl)ccc1Cl`, the Potency result in [13], in assay [1], in assay [14], in assay [2], in assay [19] and in assay [4] was “inactive” in each case. The Potency entry in assay [5], in assay [6], in assay [7], in assay [8], in assay [9] and in [11] was “inactive” in each case. The Potency result in assay [12] is “inactive”. Also, the molecule was called inactive in assay [16], in assay [15] and in [3].
Regarding `Nc1ccccc1C(=O)OCC(O)CO` (centres undefined), the Potency entry in assay [13], in assay [1], in assay [17], in [19], in assay [4] and in assay [5] was “inactive” each time. In addition, the Potency entry in [18], in assay [6], in assay [7], in assay [8], in [10] and in assay [11] was “inactive” in each case. In addition, the Potency result in assay [12] is “inactive”. Moreover, the molecule was classed as inactive in [3].
